Screening data as filed in PubChem.
Shown are actives, neighbours in structure and some others; about 2.3% of the full set was active somewhere.
PDI turbidity = inhibitors of human PDI, primary screen, biochemical, turbidity, single point, plate reader | Protein disulfide-isomerase (Homo sapiens), P07237 | PDI insulin aggregation turbidity, A650, 90 min | inhibition, % at 10 µM | 0.052% of 350,000 active;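 active = mean inhibition across replicates of 30% or more, whatever share of single replicates reach that level; inconclusive = mean inhibition below 30% while every single replicate reaches 30%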
Rtt109 HAT inh = inhibitors of C. albicans Rtt109/Vps75 HAT, primary screen, biochemical, ThioGlo CoA-SH fluorescence, plate reader | Histone acetyltransferase RTT109 (Candida albicans (strain SC5314 / ATCC MYA-2876)), … | purified Rtt109/Vps75, 4 h | inhibition, % at 34.9 µM | 0.16% of 330,000 active;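 active = inhibition of at least 50% in every replicate; inconclusive = best replicate reaches 50% inhibition but some replicates fall short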
Target sequence (Q5AAJ8 whole entry, looked up): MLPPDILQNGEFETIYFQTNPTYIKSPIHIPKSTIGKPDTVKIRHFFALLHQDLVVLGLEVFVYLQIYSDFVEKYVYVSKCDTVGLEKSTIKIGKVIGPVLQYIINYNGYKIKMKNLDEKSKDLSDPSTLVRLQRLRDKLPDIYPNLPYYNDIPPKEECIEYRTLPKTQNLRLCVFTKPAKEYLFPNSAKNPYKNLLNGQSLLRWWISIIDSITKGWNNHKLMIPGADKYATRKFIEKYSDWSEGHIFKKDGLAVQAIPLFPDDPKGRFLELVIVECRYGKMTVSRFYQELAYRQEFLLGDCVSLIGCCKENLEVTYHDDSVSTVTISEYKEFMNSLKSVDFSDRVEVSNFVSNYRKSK
ERp5 block = inhibitors of ERp5-driven insulin aggregation, primary screen, biochemical, turbidity, absorbance 650 nm, single point | Protein disulfide-isomerase A6 (Homo sapiens), Q15084 | 90 min | inhibition, % at 9.99 µM | 0.05% of 350,000 active | AID 651711, 2012;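 active = mean replicate inhibition above about 25%, with every replicate also reaching it, limit read from the data, passing the limit was not always enough; inconclusive = only one of those two criteria met; inactive = neither criterion met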
SIRT5 block = SIRT5 desuccinylase inhibitors, primary screen, biochemical, fluorescence imaging, single point, set 5; Purified SirT5, succinyl-peptide AMC, trypsin-coupled fluorescence; 1.1% of 330,000 active; inhibition, % at 15 µM; in the data active = inhibition above about 15%; inconclusive = no clear call, values can overlap the other calls
DENV2 CPE rescue = inhibitors of DENV2 cytopathic effect, primary screen, cell-based, plate reader, single concentration; DENV2-infected cells, cytopathic effect rescue; CPE inhibition, % at 9.99 µM; 1.7% of 350,000 active; in the data active = CPE inhibition above about 20%, passing the limit was not always enough; inconclusive = no clear call, values can overlap the other calls; tested in BHK-21 cells;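 also: 0% = median of neutral control wells and 100% = median of positive control wells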
* = called active by the depositor; ? = inconclusive; nt = no result given; ! = a repeat was not active.

SMILES | PDI turbidity | Rtt109 HAT inh | ERp5 block | SIRT5 block | DENV2 CPE rescue
O=C(c1cccc(F)c1)N1CCCC(C(=O)N2CCCCCC2)C1 (configuration not stated) | -2 | -8 | 2 | 27* | 3
COCCNC(=O)[C@@]1(C)C=C[C@@H](Cc2ccccc2)N1C(=O)c1ccccc1 | 0 | 5 | 6 | 0 | -15
COc1ccc2c3c([nH]c2c1)[C@@H](CO)N(C(=O)C1CCCCC1)CC31CCN(Cc2nccs2)CC1 | nt | nt | 8 | 2 | 5
C[C@@H]1CN([C@H](C)CO)C(=O)c2cc(NC(=O)CCCN(C)C)ccc2O[C@@H](C)CCCCO[C@H]1CN(C)S(=O)(=O)c1ccccc1 | nt | nt | 1 | -3 | 23*
COC(=O)C[C@@H]1C[C@H]2c3cc(NC(=O)Cc4ccncc4)ccc3O[C@H]2[C@H](CO)O1 | nt | nt | -6 | 15* | 8
Cc1ccc(S(=O)(=O)Nc2ccc3c(c2)C(=O)N([C@@H](C)CO)C[C@H](C)[C@H](CN(C)Cc2ccccc2)OCCCC[C@H](C)O3)cc1 | nt | nt | nt | nt | -26
CC(C)NC(=O)Nc1ccc2c(c1)C(=O)N([C@H](C)CO)C[C@H](C)[C@@H](CN(C)Cc1ccc(-c3ccccc3)cc1)O2 | nt | nt | 10 | 14 | 2
CNC(=O)c1[nH]cnc1C(=O)Nc1ccc(Cl)cc1 | -4 | -32 | -4 | 1 | 41*
C[C@H](CO)N1C[C@H](C)[C@@H](CN(C)Cc2ccc(C(F)(F)F)cc2)Oc2c(NC(=O)C3CCCCC3)cccc2C1=O | nt | nt | -6 | 17* | -1
C[C@@H]1CCCCO[C@@H](CN(C)C(=O)Cc2ccccc2)[C@@H](C)CN([C@H](C)CO)C(=O)c2cc(NS(=O)(=O)c3ccc(F)cc3)ccc2O1 | nt | nt | -2 | 2 | -9
CCS(=O)(=O)Nc1ccc2c(c1)C(=O)N(C)C[C@H](OC)[C@@H](C)CN(Cc1ccccn1)[C@H](C)CO2 | nt | nt | 4 | -4 | 6
C[C@@H](NC(=O)C[C@@H]1C[C@H]2c3cc(NC(=O)c4cccnc4)ccc3O[C@H]2[C@H](CO)O1)c1ccccc1 | nt | nt | 1 | 0 | 2
CCc1cnc(N2[C@H](C#N)[C@@H](c3ccccc3)[C@@H]2CO)s1 | nt | nt | 0 | 3 | 2
O=C(/C=C/c1ccc(Cl)cc1)NC(=S)Nc1ccccc1C(=O)O | 5 | 39 | 2 | 2 | 23*
C[C@H](c1ccccc1)N1C[C@@H](COCc2ccccc2)Oc2cccc(Oc3ccc(C(C)(C)C)cc3)c2S1(=O)=O | nt | nt | 9 | nt | 85*
COc1cccc(-c2ccc3c(c2)[C@@H]2[C@@H](CCN2S(=O)(=O)c2cccc(OC)c2)[C@@H](CO)N3)c1 | nt | nt | 4 | 11 | -15
O=C(Cc1ccccc1)N1C[C@H]2[C@@H](c3ccccc31)[C@@H](CO)N2C(=O)c1cccc(F)c1 | nt | nt | -1 | -1 | 37*
C[C@H]1CN([C@@H](C)CO)C(=O)c2cccc(NC(=O)Nc3cccc4ccccc34)c2O[C@@H]1CN(C)C(=O)Nc1ccc(C(F)(F)F)cc1 | nt | nt | 79* | 1 | -8
CC(OC(=O)C1=COCCO1)C(=O)Nc1ccc(Cl)cn1 (configuration not stated) | 0 | -2 | -3 | 4 | 70*
COc1ccc(S(=O)(=O)N2CCCCN3[C@H](CO)[C@H](c4ccc(C#CC(C)C)cc4)[C@H]3C2)cc1 | nt | nt | 0 | 20* | -25
COc1ccccc1C(=O)Nc1ccc2c(c1)OC[C@H](C)N(C)C[C@H](C)[C@@H](OC)CN(C)C2=O | nt | nt | 2 | -3 | 8
COc1ccc(S(=O)(=O)Nc2cccc3c2O[C@H](CN(C)Cc2ccc(Cl)c(Cl)c2)[C@@H](C)CN([C@H](C)CO)C3=O)cc1 | 2 | 6 | 1 | 15* | 25*
C[C@H](CO)N1C[C@H](C)[C@@H](CN(C)S(=O)(=O)c2ccc(F)cc2)Oc2ccc(NC(=O)CCN3CCOCC3)cc2C1=O | -33 | -4 | -1 | 15*! | ?
CC(=O)NCc1ccc(C(=O)CCl)cc1 | 3 | -7 | -4 | -4 | 13
O=C(Nc1ccc(Cl)cc1)N1C[C@H]2[C@@H](c3ccccc31)[C@@H](CO)N2C(=O)c1ccccn1 | nt | nt | -3 | -4 | 6
C[C@H](CO)N1C[C@H](C)[C@@H](CN(C)S(=O)(=O)c2ccccc2)OCCCC[C@H](C)Oc2ccc(NC(=O)CCCN(C)C)cc2C1=O | nt | nt | -2 | 6 | -1
